LMNA splice mod: LMNA splicing modulation | HeLa LMNA splicing GFP/RFP minigene ratio, 48 h | Potency, µM (top dose mostly 46.1 µM), for the others: top-dose ratio change, negative = inhibition, usual class: inhibitors | 200,000 compounds, 0.01% hits; active = well fitted inhibition curve with a large enough effect in the signal ratio, with a control signal flat, not every such curve was filed as active; inconclusive = small, poorly fitted or top-dose-only effect, or effect the other way, or a change in a side signal; the % refers to the signal ratio
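S3 HeLa cells stably expressing lamin A-EGFP splicing minigene plus DsRed2, 600 cells/well, 48 h compound exposure at 37C. Laser-scanning cytometry; analysed as GFP (500-530 nm)/RFP (575-640 nm) total intensity ratio; 0.5% DMSO vehicle.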
RECQ1 inh-1: blocks DNA unwinding by human RECQ1; P46063; RECQ1 DNA unwinding, red fluorescence kinetic read; Potency, µM (top dose mostly 57.3 µM), without a hit: at the top dose activity, negative = inhibition, usual class: inhibitors; 240,000 compounds, 0.54% hits; AID 2549;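 also: plate controls were vehicle for no effect and no enzyme for full effect; nearly all actives have a fitted effect of over 30% in size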
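RECQ1T1 50 nM; forked duplex (20 bp + 30-nt ss tails) 200 nM, ATP 2 mM final; pH 8.0, 2 mM MgCl2, 2.5 ug/ml poly(dI-dC); 15 min compound preincubation; discontinuous kinetic read over 2 h at RT.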
TDP1 inh: TDP1 (human) enzyme inhibition | 350,000 compounds, 0.28% hits | AID 485290 | recombinant TDP1, AlphaScreen DNA substrate cleavage | Potency, µM (series often up to 130 µM), for inactives: at the highest dose activity change, negative = inhibition, actives largely listed as inhibitors; also: nearly all actives have a fitted effect of over 40% in size
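Enzyme-compound mixtures sat 15 min at room temperature, followed by a 5 min reaction with 15 nM final substrate and 10 min with AlphaScreen beads. Recombinant human Tdp1 was used at 1 nM final.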
KAT2A inh: inhibitors of human GCN5L2 histone acetyltransferase. Q92830. GCN5L2 HAT assay, ThioGlo1 CoA-SH fluorescence. Potency, µM (top dose mostly 58.9 µM), without a hit: top-dose activity change, negative = inhibition, most hits filed as inhibitors. 390,000 compounds, 0.21% hits. AID 504327
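Free CoA generated was detected with ThioGlo1 (50uM) fluorescence at Ex340nm/Em540nm, read immediately and after 20 min at room temperature. Enzyme, 20 nM in HEPES pH 7.5 buffer, saw compounds 15 min before adding 75uM H3(1-25) peptide and 70uM acetyl-CoA.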
BLM inh-1: blocks DNA unwinding by human BLM helicase | recombinant BLM DNA unwinding, fluorescence dequenching | Potency, µM (top dose mostly 56.1 µM), for inactives: top-dose activity change, negative = inhibition, most hits filed as inhibitors | P54132 | AID 2528 | 350,000 compounds, 0.2% hits;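 also: plate controls were vehicle for no effect and no enzyme for full effect; nearly all actives have a fitted effect of over 35% in size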
Target sequence (P54132 whole entry, looked up): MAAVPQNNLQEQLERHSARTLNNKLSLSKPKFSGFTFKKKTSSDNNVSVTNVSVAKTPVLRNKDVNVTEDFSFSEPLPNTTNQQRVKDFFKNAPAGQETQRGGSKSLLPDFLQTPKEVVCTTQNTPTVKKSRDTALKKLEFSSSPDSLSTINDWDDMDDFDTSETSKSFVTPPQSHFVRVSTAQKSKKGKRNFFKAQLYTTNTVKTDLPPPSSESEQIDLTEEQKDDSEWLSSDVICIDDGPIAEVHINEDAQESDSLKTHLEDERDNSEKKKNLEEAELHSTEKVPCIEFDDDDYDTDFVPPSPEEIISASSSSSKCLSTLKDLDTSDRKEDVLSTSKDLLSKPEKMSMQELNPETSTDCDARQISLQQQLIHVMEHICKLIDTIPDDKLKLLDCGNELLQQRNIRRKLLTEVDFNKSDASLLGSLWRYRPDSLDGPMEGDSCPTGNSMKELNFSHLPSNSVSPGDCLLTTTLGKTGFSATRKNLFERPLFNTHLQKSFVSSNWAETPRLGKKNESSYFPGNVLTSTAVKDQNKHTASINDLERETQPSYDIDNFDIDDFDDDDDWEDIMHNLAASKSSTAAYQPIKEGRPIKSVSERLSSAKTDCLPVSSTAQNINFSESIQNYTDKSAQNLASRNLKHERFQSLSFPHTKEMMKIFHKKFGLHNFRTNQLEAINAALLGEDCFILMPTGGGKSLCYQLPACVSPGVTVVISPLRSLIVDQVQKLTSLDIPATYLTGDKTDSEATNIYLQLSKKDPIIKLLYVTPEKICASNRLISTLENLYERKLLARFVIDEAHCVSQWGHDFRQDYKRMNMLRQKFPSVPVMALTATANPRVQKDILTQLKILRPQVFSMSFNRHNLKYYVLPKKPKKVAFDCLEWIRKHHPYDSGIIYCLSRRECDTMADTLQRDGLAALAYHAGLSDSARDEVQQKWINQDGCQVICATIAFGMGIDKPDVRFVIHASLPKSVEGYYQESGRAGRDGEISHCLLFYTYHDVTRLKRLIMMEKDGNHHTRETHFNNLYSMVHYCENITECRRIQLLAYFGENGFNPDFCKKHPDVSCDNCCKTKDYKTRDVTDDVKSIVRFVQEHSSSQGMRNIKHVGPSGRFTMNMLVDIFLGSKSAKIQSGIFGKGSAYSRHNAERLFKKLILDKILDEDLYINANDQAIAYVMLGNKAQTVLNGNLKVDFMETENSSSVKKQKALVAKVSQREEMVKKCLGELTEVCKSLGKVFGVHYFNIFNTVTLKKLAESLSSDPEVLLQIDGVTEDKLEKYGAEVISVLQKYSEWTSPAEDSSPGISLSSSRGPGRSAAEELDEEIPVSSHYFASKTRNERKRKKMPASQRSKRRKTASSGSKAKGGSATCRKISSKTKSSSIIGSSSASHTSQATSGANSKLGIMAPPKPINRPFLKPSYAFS
APE1 inh: APE1 (human) endonuclease inhibition | recombinant APE1, TAMRA/BHQ-2 abasic DNA cleavage fluorescence | Potency, µM (doses to about 65.8 µM), inactives show top-dose activity change, negative = inhibition, usual class: inhibitors | 350,000 compounds, 0.35% hits;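 also: plate controls were vehicle for no effect and reference inhibitor for full effect; nearly all actives have a fitted effect of over 55% in size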
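Enzyme (0.75 nM final) and test compound are incubated 15 min at room temperature before adding 50 nM quenched THF abasic-site duplex. Cleavage dequenches TAMRA, followed at 525/598 nm over three reads one minute apart.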
BLM inh-2: BLM (human) helicase inhibition, confirmation; shares compounds with BLM inh-1; BLM DNA unwinding, fluorescence quenching, biochemical; Potency, µM, without a hit: max response, negative = inhibition, usual class: inhibitors; 220 compounds, 40% hits; AID 2585;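 also: strand separation dequenches TAMRA so unwinding raises red fluorescence; series mostly up to about 69 µM; nearly all actives have a fitted effect of over 45% in size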
RECQ1 conf: confirmation of human RECQ1 helicase inhibitors; Potency, µM (series often up to 229 µM), for inactives: at the highest dose activity change, negative = inhibition, most hits filed as inhibitors; 610 compounds, 28% hits; RECQ1 helicase DNA unwinding, fluorescence; shares compounds with RECQ1 inh-1; also: nearly all actives have a fitted effect of over 45% in size
ADP FP counter: displaces ADP in a fluorescence polarization counter-screen for RECQ1 hits. AID 2711. shares compounds with RECQ1 inh-1. Potency, µM (titrated, usually from 228 µM), for the others: top-dose activity change, negative = inhibition, usual class: inhibitors. ADP fluorescence polarization displacement counterscreen. 530 compounds, 27% hits; also: nearly all actives have a fitted effect of over 45% in size
RECQ1 inh-2: RECQ1 helicase inhibition confirmed, round 2 | recombinant RECQ1 DNA unwinding, red fluorescence | shares compounds with RECQ1 inh-1 | Potency, µM (highest dose often 119 µM), for inactives: at the top dose activity, negative = inhibition, most hits filed as inhibitors | 1,100 compounds, 15% hits; also: nearly all actives have a fitted effect of over 50% in size
Starred values were filed as active, the others as inactive; i = inactive; u = inconclusive; x = no result shown; [ ] = another dose, or the depositor's remark. Rows were chosen to be rich in hits. Some 0.9% of all compounds tested hit in one or more screens of this group. Unless noted, calls follow the shape of the dose curve; as a rule, active = well fitted curve in the direction sought with a large enough effect; inconclusive = small, poorly fitted or top-dose-only effect, or another doubt; inactive = no such curve, though single readings can be large; an effect the other way counts as inactive or inconclusive. Unless noted, % is scaled to controls: 0 for no effect and ±100 for the full control effect; potency is read from the fitted curve at half-maximal effect.

SMILES | LMNA splice mod | RECQ1 inh-1 | TDP1 inh | KAT2A inh | BLM inh-1 | APE1 inh | BLM inh-2 | RECQ1 inh-2 | others
O=C(CSc1ccccc1F)NC(=O)NCc1ccco1 | u | 25µM* | -5% | u | 16µM* | u | u | 1%
O=c1[nH]c(Nc2ccc(F)cc2)cc2ccccc12 | 3% | u | 3% | -8% | 32µM* | 7% | u | -30%
Cc1cccc(C)c1-n1c(SCC(=O)NCCCCCC(=O)O)nnc1-c1cccc([S+](=O)([O-])N2CCCC2)c1 | x | x | x | x | x | 37% | x | x
O=C1CNC(=O)/C1=C\c1ccc(O)cc1 | -13% | -11% | -1% | 1% | 1% | -3% | x | x
CCCCCCCCCc1ccc(OCCOCCO)cc1 | x | x | x | x | x | -1% | x | x
FC(F)(F)c1cc(Oc2ccccc2Cl)nc(-c2ccccn2)n1 | -9% | -5% | 4% | -14% | 4.5µM* | 3% | 4.1µM* | x
CCOC(=O)C1(CCc2ccccc2)CCN(C(=O)C2CCCO2)CC1 (configuration not stated) | x | u | x | -2% | -2% | -2% | x | 2%
CCOC(=O)C1CCN(c2nc3ccccc3n2CC(=O)c2ccccc2)CC1 | x | i | -4% | 0% | 20µM* | 0% | -2% | x
COc1ccc(C(=O)Nc2nnc(SCc3cc(=O)c4cc(C)cc(C)c4[nH]3)s2)cc1 | -5%[46 µM] | x | 3% | -2% | 20µM* | x | 18µM* | x
Cc1ccc(NC2=CC(=O)c3sc(C)nc3C2=O)cc1 | x | -3% | 17% | 40% | 7.9µM* | u | 20µM* | x
O=C1C(Cl)=C(NCCN2CCOCC2)C(=O)c2ncccc21 | x | u | 5% | -6% | 5µM* | u | 5.8µM* | x
CC(C)=CCC/C(C)=C/Cc1c(O)ccc(C(=O)/C=C/c2ccc(O)cc2)c1O | u | -10% | 5% | -15% | -14% | u | x | x
COc1cc(Cl)c(C)cc1NC(=O)CSc1ncc(S(=O)(=O)c2ccc(C(C)(C)C)cc2)c(=O)[nH]1 | x | x | u | 18µM* | 16µM* | x | 23µM* | x
O=c1[nH]nc(CNc2ccc(O)cc2)c2ccccc12 | -3% | 14µM* | 2% | -5% | 35µM* | u | -3% | -8% | RECQ1 conf=15%[114 µM];ADP FP counter=40µM*
CCCCN1C=CC(=C2C(=O)c3ccccc3C2=O)C=C1 | x | u | -5% | -17% | -1% | 4% | x | -12%
COc1cccc(NC(=O)Cn2cc(C(=O)c3ccc(C)cc3)c(=O)c3cc(OC)ccc32)c1 | x | x | u | -5% | u | 9% | x | x
O=C1CCCC2=C1C1(CCOCC1)N=C(Nc1nc3ccccc3o1)N2 | x | x | -5% | x | x | x | x | x
Nc1ccc(N2CCCCC2)c2nonc12 | 9%[46 µM] | u | 3% | -4% | 22µM* | -3% | 1% | -2%
Cc1ccc(-c2nn3c(C)nnc3s2)cc1NC(=O)c1ccc(-c2cccc(Cl)c2)o1 | -2% | 13µM* | -1% | -24% | -14% | 9% | -12% | u | ADP FP counter=29%[91.9 µM]

Bioassay records (PubChem BioAssay)
